MsrA act – bovine MsrA enzyme activators, primary screen, biochemical, absorbance, HTS. AID 602163, 2012. activation, % at 10.6 µM. Methionine sulfoxide reductase A (Bos taurus). purified bovine MsrA, absorbance read-out. 360,000 compounds, 0.3% hits; in the data active = activation above about 7.5%;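 note: 0% = vehicle and 100% = reference activator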
NadD block – inhibitors of S. aureus NadD, primary screen, biochemical, colorimetric, uHTS | Nicotinate-nucleotide adenylyltransferase NadD (Staphylococcus aureus N315) | purified NadD enzyme, colorimetric absorbance read-out | inhibition, % at 20 µM | 360,000 compounds, 0.78% hits; in the data active = inhibition above about 26%
rCAG binder – binders of r(CAG) RNA repeats, primary screen, biochemical, fluorescence; r(CAG) RNA repeat, TO-PRO-1 dye displacement fluorescence; inhibition, % at 3 µM; 370,000 compounds, 1.3% hits;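 active = inhibition above the plate cutoff, the mean of all test compounds on that plate plus 3 SD, cut at about 35% in these data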;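 note: 0% = DMSO alone and 100% = 100 µM mitoxantrone as full dye displacement; higher means more dye released from RNA so lower well fluorescence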
MsrA inh – bovine MsrA enzyme inhibitors, primary screen, biochemical, absorbance, HTS; purified bovine MsrA, absorbance read-out; inhibition, % at 15.5 µM; 360,000 compounds, 0.75% hits; in the data active = inhibition above about 4.5%;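 note: 0% = vehicle wells with enzyme and 100% = reference inhibitor wells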
Starred values were filed as active, the others as inactive; nt = no result given. Most compounds without a hit are left out; they make up all but 2.7% or so of the library.

SMILES | MsrA act | NadD block | rCAG binder | MsrA inh
Cc1cccc(C)c1NC(=O)C(c1ccncc1)n1c(=O)c(-c2cc3ccccc3[nH]2)nc2ccccc21 (centres undefined) | nt | nt | 14.6 | 0.0
COC(=O)c1c(NC(C)=O)sc2c1CCCC2 | -4.5 | -0.1 | -1.9 | 0.7
O=C(NNc1c2ccccc2nc2ccccc12)c1ccc(O)cc1O | 0.1 | 30.8* | 32.5 | 0.8
CC(=O)NC(CC(=O)NCCN1C(=O)S/C(=C\c2ccccc2)C1=O)c1ccccc1 (centres undefined) | -9.1 | -2.8 | -2.9 | 4.6*
Nc1[nH]c(N=NC(=O)c2ccccc2O)c2ccccc12 | -10.3 | 2.7 | -2.6 | 4.6*
COc1ccc(CNC(=O)COC(=O)c2nc3nc(C)cc(C)n3n2)cc1 | -3.4 | 4.4 | 4.5 | -0.3
Cc1cscc1NC(=O)/C=C/C(=O)O | -5.6 | -1.9 | 1.3 | -0.7
Oc1ccc(/C=N/Nc2cc(N3CCCC3)nc(N3CCCC3)n2)cc1O | 1.3 | 36.4* | 39.6* | 0.0
CCCCCC(=O)Nc1cc(S(=O)(=O)O)cc2cc(S(=O)(=O)O)cc(O)c12 | -5.2 | 19.4 | 43.4* | 1.2
O=C(CSc1nc2ccc([N+](=O)[O-])cc2[nH]1)c1ccc2ccccc2c1 | -3.5 | 29.3 | 37.0* | -0.1
C#CCN1CC(COc2ccccc2)Oc2cccc(Oc3ccc(C(C)C)cc3)c2S1(=O)=O (centres undefined) | nt | nt | 7.2 | 0.2
Cc1ccc(Cn2cc(COC(=O)NCCc3c[nH]c4ccccc34)nn2)cc1 | nt | nt | 6.9 | nt
Cc1ccc(NC(=O)CN2C(=O)N/C(=C/c3cc(C)n(-c4cccc(C(=O)O)c4)c3C)C2=O)cc1 | -4.5 | 7.1 | 71.4* | 4.5
CC1(OC(=O)C2CCCC2)C(=O)C=C2C=C3CCCCN3C=C2C1=O (centres undefined) | -4.1 | 4.7 | nt | nt
O=C(NCC(c1cccs1)N1CCOCC1)c1cccc(S(=O)(=O)Nc2ccc(F)cc2)c1 (centres undefined) | -1.0 | -6.6 | 7.7 | -0.3
Cc1ccc(CN2C(=O)N/C(=C\c3cccn3-c3cccc(C(=O)O)c3)C2=O)cc1 | -10.9 | 4.1 | 46.7* | 3.3
COC(=O)c1cc2c(c3c4cc(OC)ccc4n(S(=O)(=O)c4ccc(OC)cc4)c13)C(=O)N(C)C2 | nt | nt | 11.9 | 0.3
Cc1nn(CC(=O)NC(C)C)c(C)c1[N+](=O)[O-] | -8.6 | -0.6 | -2.5 | 2.5
CC1=Nc2ccccc2/C1=C/c1sc(=S)n(-c2cccc(C(=O)O)c2)c1O | -14.4 | 12.3 | 72.4* | 2.0
O=C(O)c1[nH]c2ccc(Cl)cc2c1CC(=O)N1CCN(C(=O)c2ccco2)CC1 | -7.8 | 1.0 | 25.6 | -1.2
S=c1[nH]nc(COc2ccccc2)n1/N=C/c1ccc(Br)cc1 | 7.3 | -0.6 | 19.1 | -0.7
S=C(c1ccco1)N1CCOCC1 | -1.4 | 5.3 | 2.4 | -1.2
O=C(Cn1cncn1)N/N=C/c1cccnc1 | -4.8 | -9.7 | -0.6 | -1.0
O=C1OCCN1C(=O)[C@H]1[C@H](c2ccc([N+](=O)[O-])cc2)C(c2ccccc2)=NN1c1ccc(Br)cc1 | -1.6 | 21.9 | 13.2 | 4.8*
COc1cc(C2C(C(=O)c3ccco3)=C(O)C(=O)N2CCc2ccccc2)ccc1O (centres undefined) | -2.0 | 5.8 | 4.8 | 1.4
SMILES | MsrA act | NadD block | rCAG binder | MsrA inh
O=C(CNc1cccc2ccccc12)N/N=C/C=C/c1ccco1 | -4.8 | 23.9 | 10.8 | 4.6*
COC(=O)Cc1ccc(NC(=S)Nc2ccc(N3CCOCC3)cc2)cc1 | -0.7 | -4.7 | 2.4 | 0.1
COc1ccc2c(c1OC)C(=O)N(c1ccc(OCc3ccccc3)cc1)C2=O | -5.3 | -9.0 | -1.6 | 0.8
O=C(c1cccnc1)N1CCN(C(=O)c2cccc(Cl)c2)CC1 | 0.0 | 2.6 | 6.2 | -0.5
Cc1nc2c(C(=O)NCc3ccccc3)c[nH]n2c(=O)c1Cl | -2.3 | 5.1 | 41.4* | 3.9
C#CCOCCOCCOCCNc1nc(N2CCN(C(=O)CCCCCCCCCCNC(=O)[C@H]([C@@H](C)CC)n3cc(CCCCN=C(N)N)nn3)CC2)nc(N2CCN(C(=O)CCCCCCCCCCNC(=O)[C@H](CO)n3cc(CCCCCN)nn3)CC2)n1 | 6.2 | 35.7* | nt | nt
COc1ccc([C@@H]2CC=C(C(=O)O)[C@H](c3ccccc3)N2S(=O)(=O)c2ccc(C)cc2)cc1OC | -5.5 | -0.2 | 23.0 | 0.3
COc1cc2c(cc1NC(=O)CN1C(=O)NC3(CCc4ccccc43)C1=O)oc1ccccc12 (centres undefined) | 0.3 | 35.5* | 24.2 | 3.1
COc1ccc(-c2c(C(F)(F)F)[nH]n3c(=O)cc(-c4ccccc4)nc23)cc1 | -1.8 | 17.1 | 38.5* | -0.5
C#CCOCCOCCOCCNc1nc(N2CCN(C(=O)CCCCCCCCCCNC(=O)[C@H]([C@@H](C)CC)n3cc(CCCCCN)nn3)CC2)nc(N2CCN(C(=O)CCCCCCCCCCNC(=O)[C@H]([C@@H](C)CC)n3cc(CCCCN=C(N)N)nn3)CC2)n1 | -6.4 | 48.1* | nt | nt
O=S(=O)(CCc1ccncc1)c1ccc(Cl)cc1 | -3.5 | -3.9 | 0.2 | 0.2
N=C1/C(=C/c2ccc(-c3cccc(C(=O)O)c3)o2)C(=O)N=C2SC=C(c3ccccc3)N12 | -2.8 | 60.9* | 81.3* | 1.9
Cc1cc(NC(=O)COC(=O)C2CC(=O)N(c3ccc(Br)cc3)C2)no1 (centres undefined) | -0.1 | -3.9 | 2.9 | 0.1
Cc1cccc(C2=NN(c3ccccc3)[C@@H](C(=O)N3CCOC3=O)[C@@H]2c2ccc([N+](=O)[O-])cc2)c1 | -2.1 | 20.2 | 11.6 | 5.5*
N=C(N)c1ccc(N=Nc2c(O)ccc3c2[nH]c2ccccc23)cc1 | -0.6 | 42.1* | 25.7 | 0.4
CC(=O)Oc1ccc(C(=O)Nc2ccccc2C(=O)Nc2cccc(C(=O)O)c2)cc1 | -2.5 | -5.3 | 7.2 | 0.2
S=c1[nH]nc(-c2ccncc2)n1/N=C/C=C/c1ccccc1 | 1.7 | 10.9 | 7.0 | 1.4
COc1cccc(OCc2cc(C3Nc4ccccc4C(=O)N3Cc3ccco3)ccc2OC)c1 (centres undefined) | -6.7 | 30.5* | 13.8 | 1.1
COc1cc(NC(=S)Nc2ccc(N(C)C(C)=O)cc2)cc(OC)c1 | -10.8 | -3.7 | 4.6 | -0.4
Oc1c(Br)cc(Br)cc1CNc1cccc2cccnc12 | 0.0 | 57.2* | 30.7 | 0.6
COC1=CC(=O)C(O)=C(CCCCCCC/C=C/CCCCCCCC2=C(O)C(=O)C=C(OC)C2=O)C1=O | -9.3 | 50.6* | nt | nt
Cc1[nH]nc2c1C(c1ccc(O)cc1)C1=C(CC(C)(C)CC1=O)N2 (centres undefined) | -13.6 | -2.3 | -2.3 | 2.5
Cc1ccc(C)c(OCC(=O)Nc2cc(C(=O)O)cc(C(=O)O)c2)c1 | -1.1 | -4.2 | 2.4 | 0.2
COc1ccc(C)cc1NC(=O)CSc1nnc(-c2n[nH]c3c2CCC3)n1N | nt | nt | 1.9 | nt
CN1CCN(NC(=O)NC2CCCCC2)CC1 | -0.3 | -1.4 | 1.9 | 0.8
O=C(CN1C(=O)N/C(=C\c2ccccc2OCc2ccc(C(=O)O)cc2)C1=O)Nc1ccccc1F | -5.9 | 0.3 | 46.9* | 4.6*
CCN(CC)S(=O)(=O)c1cccc(NC(=O)C2SC(=Nc3ccc(C)cc3C)C(C(=O)NC(C)COC)=C2N)c1 (centres undefined) | -2.1 | 44.3* | 9.5 | -0.9
COc1ccc(O)c(/C=N/NC(=O)c2ccc(CSc3nc(C)cc(C)n3)cc2)c1 | -2.1 | 33.9* | 17.9 | 1.7

Screens (PubChem)
